# Screening results: PubChem, National Center for Advancing Translational Sciences (NCATS)
# The list is not random: actives were taken first. Their share in the collection is about 14%.
# Pf growth 48h: Primary qHTS for delayed death inhibitors of the malarial parasite plastid, 48 hour incubation. P. falciparum luciferase growth in erythrocytes, 48 h. Potency, µM (series often up to 28.7 µM), without a hit: top-dose activity change, negative = inhibition, hits mostly inhibitors. 310,000 compounds, 5.9% hits. AID 504832, 2011; also: potency is read from the fitted curve at half-maximal effect
#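 Cell-based growth assay: transgenic P. falciparum expressing firefly luciferase, cultured in red cells within RPMI 1640 containing 0.5% w/v Albumax, 24 mM bicarbonate and gentamycin. A drop in luciferase activity indicates inhibition.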
# Pf growth 96h: Primary qHTS for delayed death inhibitors of the malarial parasite plastid, 96 hour incubation. P. falciparum luciferase reporter growth, 96 h. Potency, µM (series often up to 28.7 µM), without a hit: at the highest dose activity change, negative = inhibition, most hits filed as inhibitors. 320,000 compounds, 6.9% hits. AID 504834, 2011; also: potency is read from the fitted curve at half-maximal effect
#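 Erythrocytes infected with luciferase-expressing P. falciparum were dispensed at 2% hematocrit and 0.05% parasitemia (final), then incubated with compounds 96 hours at 37 C in 5% CO2. Luminescence after detection reagent addition reported growth.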
# HCV inhibitor: qHTS Assay for Inhibitors of Hepatitis C Virus (HCV); Huh7.5.1 HCVcc-Cre infection, luciferase reporter, 44 h; AID 651820, 2012; 340,000 compounds, 3.4% hits; Potency, µM (highest dose often 41.8 µM), without a hit: top-dose activity change, negative = inhibition, usual class: inhibitors; also: potency is read from the fitted curve at half-maximal effect
#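 Whole-lifecycle infectious HCVcc-Cre system; cells 1,000/well, compound then virus (~0.5 moi) added 4 h after plating, 44 h culture. Luciferase read 15 sec following 15 min substrate incubation, room temp.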
# Marburg entry inh: qHTS for inhibitors of binding or entry into cells for Marburg Virus | Potency, µM (doses to about 37.8 µM), for the others: at the highest dose activity change, negative = inhibition, usual class: inhibitors | AID 540276, 2011 | Marburg virus pseudotyped entry inhibition, cell reporter | 300,000 compounds, 1.8% hits; calls by dose curve; tested in HEK293 cells; also: potency is read from the fitted curve at half-maximal effect
# Lassa entry inh: qHTS for Inhibitors of binding or entry into cells for Lassa Virus; Lassa virus pseudotype entry inhibition, cell reporter; Potency, µM (doses to about 37.9 µM), for the others: at the highest dose activity change, negative = inhibition, actives largely listed as inhibitors; 300,000 compounds, 1.2% hits; calls by dose curve; tested in HEK293 cells; also: potency is read from the fitted curve at half-maximal effect; nearly all actives have a fitted effect of over 50% in size
# HCMV inh: qHTS Assay for inhibitors of the human cytomegalovirus (HCMV) | HFF cells, HCMV-luciferase reporter, 72 h; active compounds read low | activity change, negative = inhibition, % at 57.5 µM | 410,000 compounds, 4.5% hits; in the data active = activity change below about -60%; inconclusive = no clear call, values can overlap the other calls; inactive = above about -39%
#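 Inhibition of viral replication was scored as loss of reporter luminescence in HFFs infected with HCMV-luciferase (MOI 1 PFU/cell) for 72 h; compounds tested at 2 doses, normalized to buffer and Salinomycin controls.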
# * marks the source's active call; other numbers are inactive results; ? = inconclusive; . = no result given; ! = repeats disagree; [ ] = dose if it differs, or a comment. Unless noted, calls follow the shape of the dose curve; as a rule, active = well fitted inhibition curve with a large enough effect; inconclusive = small, poorly fitted or top-dose-only effect, or another doubt; inactive = no such curve, though single readings can be large or run the other way. % is scaled to controls: 0 for no effect and ±100 for the full control effect.
SMILES,Pf growth 48h,Pf growth 96h,HCV inhibitor,Marburg entry inh,Lassa entry inh,HCMV inh
CCN1[C@H](C(=O)NCCOC)[C@@H](CO)[C@@H]2Cn3c(ccc(-c4ccc(C(=O)N(C)C)cc4)c3=O)[C@@H]21,.,.,.,.,.,12
O=C(c1cccc(S(=O)(=O)N2CCN(c3ccccc3)CC2)c1)N1CCN(c2ccccc2O)CC1,10µM*,?,?,1%[46.1 µM],-10%,-31
O=C(Cc1ccccc1)Nc1ccc(N2CCOCC2)cc1N1CCOCC1,-13%,2%,3%,1%,-1%,7
COc1ccc(NC(=O)CN(C)CC(=O)Nc2sc3c(c2C(N)=O)CCC3)cc1,?,?,?,?,-3%,-22
Cc1ccccc1NC(=O)CN1C(=O)CSc2ccc(S(=O)(=O)N3CCCCC3)cc21,?,-4%,-3%,.,.,-37
N=c1c(-c2nc3ccccc3[nH]2)cc(C(=O)c2ccco2)nn1-c1ccccc1,?,?,7.9µM*,?,-8%,?
Cc1ccc(NC(=O)CN2C(=O)CCc3cc(S(=O)(=O)N4CCOCC4)ccc32)c(C)c1,.,.,.,.,4%[46.1 µM],18
CCCCC(=O)NC(c1ccccc1)c1ccc2cccnc2c1O (stereo unspecified),?,?,2.8µM*,?,?,-100*
O=C(NCC1CCN(C(=O)c2ccc([N+](=O)[O-])cc2)CC1)C(=O)Nc1ccccc1,3%,15µM*,-14%,2%[46.1 µM],.,-4
COc1cccc(C2c3c(oc4ccc(Cl)cc4c3=O)C(=O)N2c2cc(C)on2)c1OC (stereo unspecified),9%,8.3µM*,-13%,-13%,9%,-25
CCCCCCN1CCN(C2CN(Cc3cn(Cc4ccc(C(F)(F)F)cc4)nn3)S(=O)(=O)C2)CC1 (stereo unspecified),.,.,.,?,.,-35
Cc1ccc(CS(=O)Cc2ccc(C(=O)NCc3ccc4c(c3)OCO4)o2)cc1 (stereo unspecified),12%,13µM*,-2%,-30%[46.1 µM],-27%[46.1 µM],-26
CC1(c2nnnn2-c2ccc3c(c2)OCCO3)CCC(=O)N1CC(F)(F)F (stereo unspecified),.,.,.,.,.,60
NS(=O)(=O)c1ccc(CCNC(=O)c2nc(SCc3ccccc3F)ncc2Cl)cc1,.,.,.,-2%[46.1 µM],2%[46.1 µM],-19
COc1ccccc1CC(=O)Nc1ccc2nc(Nc3cccc(Cl)c3)cc(C)c2c1,.,.,.,.,3.2µM*,?
CC(=O)c1ccc(N2CCN(C(=O)C3CCN(S(=O)(=O)c4cn(C)cn4)CC3)CC2)cc1,.,.,.,.,8%[46.1 µM],-28
NS(=O)(=O)c1cccc(NC(=O)CSc2nc3ccccc3c(=O)n2CC2CCCO2)c1 (stereo unspecified),10%,-18%,12%,-7%[46.1 µM],?,-5
CC(C)C12CN3CC(C(C)C)(CN(C1)C3c1ccc([N+](=O)[O-])o1)C2=O (stereo unspecified),2.1µM*,28%,8%,-1%[46.1 µM],0%,-72*
CCOc1ccc(C(CC(=O)O)NC(=O)c2ccco2)cc1OC (stereo unspecified),5%,51%,12%,14%,16%,-100*
CC(C)Sc1nc(SCC(=O)NCc2ccco2)c2c3c(sc2n1)COC(C)(C)C3,?,2.6µM*,?,-9%,-10%,-27
O=C(Nc1ccccc1)C1C2CCC3C(CCC21)C3(Cl)Cl (stereo unspecified),?,21%,-19%,0%,?,-20
COC(=O)/C=C1\OC(c2ccccc2)c2ccccc21 (stereo unspecified),.,.,.,.,.,24
OCC1(Cc2ccccc2C(F)(F)F)CCN(Cc2ccccc2)CC1,12µM*,?,-19%,?,-26%[46.1 µM],-5
C#CCOCCOCCOCCNc1nc(N2CCOCC2)nc(N2CCN(C(=O)[C@H](Cc3ccc(O)cc3)n3cc([C@@H](N)CC(C)C)nn3)CC2)n1,5.2µM*,12µM*,2%,.,.,11
Cc1cc(C(=O)NNC(=O)c2ccc(F)cc2)c(C)s1,.,.,8%,?,13%,38
SMILES,Pf growth 48h,Pf growth 96h,HCV inhibitor,Marburg entry inh,Lassa entry inh,HCMV inh
COc1ccc(NC(=O)CSC2=Nc3ccccc3C3=NC(CC(=O)NCc4ccc5c(c4)OCO5)C(=O)N23)cc1 (stereo unspecified),.,.,.,.,3%[46.1 µM],53
CN1CCc2cc(Cl)c(O)cc2[C@@H](c2ccccc2)C1,.,.,-6%,-10%,0%,-65*
COc1ccc(N2CCN(S(=O)(=O)c3ccc4c(c3)NC(=O)CC(=O)N4)CC2)cc1,-8%,?,0%,.,.,-11
CCCC(=O)N(C1CC(C)C(C#N)(C#N)C1(C#N)C#N)N(C)C (stereo unspecified),7%,-10%,?,?,?,-90*
CCOc1ccc(C2C=C(c3ccc(C)cc3)Nc3ncnn32)cc1 (stereo unspecified),10µM*,136%,.,.,.,.
CN(C)CCN(Cc1ccccc1)S(=O)(=O)c1ccc(-c2cc(C(F)(F)F)on2)s1,.,.,.,.,-7%[46.1 µM],-100*
Cc1ccc(S(=O)(=O)N2CCCN(S(=O)(=O)c3ccc4c(c3)OCCO4)CC2)cc1,?,46%,-28%,1%,?,-31
COc1cc(C(C)=O)ccc1OCC(O)CNCC(O)c1ccccc1 (stereo unspecified),.,-8%,-12%,.,.,6
CC1CC1C(=O)Nc1nc(-c2ccc(Cl)s2)cs1 (stereo unspecified),-28%,-1%,?,-44%[46.1 µM],.,-9
CN1CCN(C(=O)c2cccc(-c3cnc4cnc(-c5ccccc5Oc5ccccc5)cn34)c2)CC1,.,.,.,.,.,-13
O=c1[nH]c(=S)[nH]c(O)c1N=Nc1ccc2c(c1)OCCO2,27%,32%,-29%,11µM*,?,?
COc1ccc(-n2ccnc(NCc3ccc(C)cc3)c2=O)cc1OC,.,.,.,.,0%[46.1 µM],0
CCc1c(CN2CCN(c3ccc(F)cc3)CC2)csc1C,.,.,.,.,28%[46.1 µM],-5
CCC(C)NCC(=O)Nc1ccc(-c2nc3cc(NC(=O)CNC(C)CC)ccc3o2)cc1 (stereo unspecified),?,-14%,13%,?,?,-84*
COc1cc(/C=N/NC(=O)c2cc(-c3ccccc3)sc2N)cc(OC)c1OC,?,?,?,?,16µM*,21
Clc1ccc(SCc2nc3ccccc3[nH]2)cc1,62%,99%,-16%,-21%,4%,-18
Cc1cn(-c2ccccc2)c(C)c1/C=N\Nc1nc(N2CCOCC2)nc(N2CCOCC2)n1,8.3µM*,6%,-26%,.,.,-16
COc1ccc(-c2cc(-c3cccs3)c(C#N)c(SCC(=O)NCc3ccccc3OC)n2)cc1,2.3µM*,10µM*,?,?,?,-61*
COc1ccccc1C(CC(=O)Nc1ccc(C)c(C)c1)c1ccc(OC(C)C)cc1 (stereo unspecified),?,-18%,?,?,-6%,-61*
Cc1ccc(C(=O)c2oc3ccccc3c2NC(=O)c2cc(=O)c3cc(C)ccc3o2)cc1,.,.,.,4%[46.1 µM],20%[46.1 µM],-20
O=C(NCCc1ccccc1)c1ccc(NC(=O)C2CCC2)cc1,.,.,0.63µM*,.,?,52
COc1c(O)cc2c(c1O)[C@@H]1O[C@@H](CO)[C@@H](O)[C@@H](O)[C@@H]1OC2=O,-10%[12.8 µM],-19%[12.8 µM],.,.,.,.
CCOC(=O)[C@]12CCCC=C1N(Cc1ccco1)C(=O)[C@H](CC(=O)N1CCCCC1)C2,.,.,.,.,.,-9
